Records with an inconclusive call do not appear. A call without a number means that no potency is given here. Activity calls are given as the source filed them. Calls come from the whole dose curve; as a rule, active = well fitted inhibition curve with a large enough effect in the signal ratio in the repeat runs (not every such curve was filed as active); inconclusive = weak or mixed curves, or effect the other way; inactive = no such curve, though single readings can be large or run the other way; the % refers to the signal ratio.
What follows are compounds tested against Glucocorticoid receptor (Homo sapiens) (UniProt P04150) (assay: qHTS assay to identify small molecule antagonists of the glucocorticoid receptor (GR) signaling pathway (AID 720692)). Conditions: GR-bla HeLa, beta-lactamase FRET ratio, dexamethasone-stimulated, 18 h; series mostly up to 58.5 µM.
Chain of Glucocorticoid receptor (Homo sapiens) (P04150 whole entry, looked up): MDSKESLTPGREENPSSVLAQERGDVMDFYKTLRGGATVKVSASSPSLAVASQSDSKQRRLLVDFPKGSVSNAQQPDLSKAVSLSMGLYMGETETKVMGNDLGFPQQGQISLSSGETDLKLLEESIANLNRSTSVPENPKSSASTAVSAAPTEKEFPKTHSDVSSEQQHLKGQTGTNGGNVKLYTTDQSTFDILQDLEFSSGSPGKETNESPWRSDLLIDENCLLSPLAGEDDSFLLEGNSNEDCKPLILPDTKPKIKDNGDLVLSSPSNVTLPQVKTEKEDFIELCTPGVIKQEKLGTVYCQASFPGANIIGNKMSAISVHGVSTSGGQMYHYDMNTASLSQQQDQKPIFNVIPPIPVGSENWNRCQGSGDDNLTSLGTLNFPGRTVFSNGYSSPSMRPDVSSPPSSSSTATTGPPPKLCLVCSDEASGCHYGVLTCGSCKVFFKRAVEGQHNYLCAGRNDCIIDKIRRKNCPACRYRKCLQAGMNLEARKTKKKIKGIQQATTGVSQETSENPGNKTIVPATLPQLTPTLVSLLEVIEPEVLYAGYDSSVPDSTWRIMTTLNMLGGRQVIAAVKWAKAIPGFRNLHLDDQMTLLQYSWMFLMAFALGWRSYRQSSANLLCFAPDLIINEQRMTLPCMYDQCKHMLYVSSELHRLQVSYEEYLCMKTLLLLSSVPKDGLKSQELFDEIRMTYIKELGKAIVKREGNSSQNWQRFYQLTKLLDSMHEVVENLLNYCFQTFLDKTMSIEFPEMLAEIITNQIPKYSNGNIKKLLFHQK
Excerpt: U.S. Tox21 Program National Center for Advancing Translational Sciences [NCATS] NIH Chemical Genomics Center [NCGC] U.S. Environmental Protection Agency [EPA] National Institutes of Environmental Health Sciences [NIEHS] National Toxicology Program [NTP] U.S. Food and Drug Administration [FDA] Tox21 Assay Overview: The Glucocorticoid receptor (GR) is one of the members of the nuclear receptor family of ligand-dependent transcription factors. GR plays a critical role in carbohydrate, protein and lipid metabolisms and programmed cell death. CellSensor GR-bla HeLa cell line (Invitrogen) contains a beta-lactamase reporter gene under the control of the glucocorticoid response element stably integrated into HeLa cells, a cervical cancer cell line that expresses glucocorticoid receptor. The activation of the reporter gene under culture conditions can be detected by fluorescence intensity. This cell line has been used to screen the Tox21 10K compound library and to identify the compounds that inhibit the GR signaling.
Tox21 Assay Protocol Summary: The GR-bla HeLa cells were dispensed at 1500 cells/5 ul/well in 1536-well black wall/clear bottom plates using a Multidrop Combi (ThermoFisher Scientific, Waltham, MA) dispenser. After the assay plates were incubated at a 37 C/5% CO2 incubator for 4 hours, 23 nL of compounds dissolved in DMSO, positive controls or DMSO only was transferred to the assay plate by a pintool station (Kalypsys, San Diego, CA), followed by addition of 1 uL of dexamethasone (5 nM, final concentration in the well). The plates were incubated at 37 C for 18 hours. After 1 uL of LiveBLAzerTM B/G FRET substrate was added using a Flying Reagent Dispenser (Aurora Discovery, San Diego, CA), the plates were incubated at room temperature for 2 hours, and fluorescence intensity was measured by an Envision plate reader (PerkinElmer, Shelton, CT).

SMILES	Potency	activity change, negative = inhibition
C1CCCNCC1	inactive	–
Brc1ccc(Oc2ccc(Br)cc2)cc1	inactive	–
Oc1ccc(Cc2ccccc2O)cc1	inactive	–
Cc1cc(CC(=O)O)n(C)c1C(=O)c1ccc(Cl)cc1	inactive	–
COC(=O)OC	inactive	–
O=Cc1ccc(CO)o1	inactive	–
CCCCCCCCC(=O)O	inactive	–
O=C(Cl)c1ccc(C(=O)Cl)cc1	inactive	–
Cc1ccncc1	inactive	–
O=C1CCCCCCCCCCC1	inactive	–
Cc1ccc(C(C)C)cc1	inactive	–
CCCN(CCC)C(=O)SCC	inactive	–
OC1CCCCC1	inactive	–
CCCCCCCCCCCC(=O)N(C)CC(=O)O	–	-13% [at 7.04 µM] (inactive)
NC1CCCCC1N (stereo not given)	inactive	–
CC(=O)OCc1ccc2c(c1)OCO2	inactive	–
CC(C)(C)NC[C@H](O)COc1nsnc1N1CCOCC1	inactive	–
CC(C)(CO)CO	inactive	–
CC(COCC(C)OC(=O)c1ccccc1)OC(=O)c1ccccc1 (stereo not given)	inactive	–
Cc1ccccc1C=O	inactive	–

SMILES	Potency	activity change, negative = inhibition
C=C(CC(=O)O)C(=O)O	inactive	–
CC(=O)Nc1ccc(CC(=O)O)cc1	inactive	–
NC(=O)c1ncn([C@@H]2O[C@H](CO)[C@@H](O)[C@H]2O)n1	inactive	–
NCCNCCNCCN	inactive	–
CC(=O)CC(=O)N(C)C	inactive	–
COCN(COC)c1nc(N(COC)COC)nc(N(COC)COC)n1	inactive	–
OCC(O)CS (stereo not given)	inactive	–
CC/C=C(\C(=O)N[C@@H]1C(=O)N2C(C(=O)OCOC(=O)C(C)(C)C)=C(COC(N)=O)CS[C@H]12)c1csc(N)n1	inactive	–
C=CC(=O)NCOCCCC	inactive	–
CC(=O)OC[C@H]1O[C@@](COC(C)=O)(O[C@H]2O[C@H](COC(C)=O)[C@@H](OC(C)=O)[C@H](OC(C)=O)[C@H]2OC(C)=O)[C@@H](OC(C)=O)[C@@H]1OC(C)=O	inactive	–
CCCCCCCC(=O)O	inactive	–
COC(=O)CCCCC(=O)OC	inactive	–
CC(C=O)Cc1ccc(C(C)(C)C)cc1 (stereo not given)	inactive	–
COc1ccc(N)c(OC)c1	inactive	–
C=CC(C)(C)C	inactive	–
CCc1cccc(CC)c1N	inactive	–
O=[N+]([O-])c1cc(C(F)(F)F)ccc1Cl	inactive	–
CC(C)=CCC/C(C)=C/C=O	inactive	–
CC1=CC(=O)CC(C)(C)C1	inactive	–
Cc1cc(C)cc(O)c1	inactive	–

From PubChem BioAssay (Tox21)
